About 83,000 compounds went through this panel and 20% of them were active in at least one assay; those are over-represented in the sample as a whole.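 A percent growth of 40 corresponds to 60% growth inhibition; 0 means no net growth; -100 means all cells died. Active threshold: below 10.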 Calls of active or inactive are those of the source.
tested on: NCI-H23 lung; experiment: NCI-60 one-dose screen, 48 h (100 = growth as untreated, 0 = no growth, -100 = all killed); settings: 10 µM unless noted
Description: Growth inhibition of the NCI-H23 human Non-Small Cell Lung tumor cell line is measured as a screen for anti-cancer activity. Cells are grown in 96 well plates and exposed to the test compound for 48 hours. Compounds are tested at a single concentration, which is 10^-5 M for most compounds. The reported endpoint is percent growth (GI% or GIPRCNT), where numbers from 0 - 100% represent growth inhibition, and numbers from -100% - 0 represent cell death. For example, a value of 40 represents 60% growth inhibition. A value of 0 means no net growth occurred over the course of the experiment. A value of -40 indicates 40% of cells at the beginning of the experiment died by the end of the experiment. A value of -100 means all cells are dead at the end of the experiment.
NCI-60 Human Tumor Cell Lines Screen was performed using the standard one-dose NCI protocol, which is described in more detail at https://dtp.cancer.gov/discovery_development/nci-60/default.htm.
Compounds with GIPRCNT values below 10 were considered active. Activity score was based on GIPRCNT using the following formula: […]
Score is 0 for GIPRCNT values of 100 or above, 50 for GIPRCNT values of 0, and 100 for GIPRCNT values of -100.

Structure (SMILES) | growth
CCN1CCN(c2cc(C)c3cc(NC(=O)c4ccc(OC)c(OC)c4)ccc3n2)CC1 | 58.2% (inactive)
COc1ccc(-c2cn[nH]c2-c2ccc(OC)c(O)c2)cc1 | 92.8% (inactive)
Cc1ccc2cccc(Oc3ccc(Nc4ncnc5onc(-c6ccccc6)c45)cc3)c2n1 | 87.9% (inactive)
COc1ccc(/C(C#N)=C/c2nc3c(N4CCOCC4)nc(Cl)nc3n2C)cc1OC | 24% (inactive)
COc1cc(/C=C/C(=O)c2ccc(Nc3nc(NCCO)nc(N4CCOCC4)n3)cc2)cc(OC)c1OC | 15.7% (inactive)
Brc1ccc(Nc2nc3ccccc3nc2Nc2ccc(Br)cc2)cc1 | -16.4% (active)
COc1ccc(Cn2c(Br)c3c(c2-c2cc(OC)c(OC)c(OC)c2)CCc2sc(NC(=O)c4ccc(OC)cc4)nc2-3)cc1 | 91.9% (inactive)
O=C1c2cc(Cl)ccc2Oc2cc([N+](=O)[O-])ccc2N1c1ccc(F)cc1F | 94.1% (inactive)
CN1C(=O)N(C)C2C1NN=c1s/c(=C\c3c[nH]c4ccccc34)c(=O)n12 (stereo not given) | 38.7% (inactive)
CC/C=C\C[C@H](O)C/C=C1/C(=O)C=C[C@@H]1C/C=C\CCCC(=O)OCCS(=O)(=O)c1ccccc1 | 59% (inactive)
COc1ccc(C2=NN(/C=C3\SC(=O)NC3=Nc3ccc(F)cc3)C(c3ccc(F)cc3)C2)cc1 (stereo not given) | 96.9% (inactive)
O=Cc1c(OCc2cnnn2CC(=O)Nc2ccc(Cl)cc2)ccc2ccccc12 | 101% (inactive)
CCN(CC)c1cc(C)c2cc(NC(=O)c3cccc(OC)c3)ccc2n1 | 85% (inactive)
COc1cccc(C(=O)Cn2cc(/C=C(\C#N)S(=O)(=O)c3ccccc3)c3ccccc32)c1 | 90.4% (inactive)
O=C(O)CCCN1C(=O)C2C3CCC(C3)C2C1=O (stereo not given) | 101% (inactive)
COc1ccc(-c2cn3c(C(=O)Nc4ccccc4Cl)c(-c4ccccc4)c4c3n2CCCC4)cc1 | 86.8% (inactive)
O=C(N=Nc1c(O)[nH]c2ccccc12)c1oc2ccccc2c1CN1CCN(c2ccccc2)CC1 | -0.112% (active)
COC(=O)C1=C(C)NC(C)=C(C(=O)OC)C(N2C(=O)CCC2=O)C1 (stereo not given) | 96.8% (inactive)
COc1cc2cc3c(=O)n4c(cc5cc(OC)ncc54)c(=O)n3c2cn1 | 101% (inactive)
CN1CCN(Cc2ccc(C(=O)Nc3cncc(C#Cc4cnc(N)c5ccccc45)c3)cc2C(F)(F)F)CC1 | -41.8% (active)

Structure (SMILES) | growth
C1CCN(c2nc(N3CCCCC3)nc(N3CCOCC3)n2)CC1 | 95.7% (inactive)
CC1(O)COCCCCOc2c(CN)cccc2NC(=O)c2nc(cnc2N)-c2ccc(cc2)S(=O)(=O)C(C)(C)C1 (stereo not given) | -66.7% (active)
O=C(NN1C(=O)CSC1c1ccc(Cl)cc1)c1[nH]c2ccc(F)cc2c1-c1ccccc1 (stereo not given) | 57.8% (inactive)
FC(F)(F)c1cccc(Nc2nc3ccccc3nc2Nc2cccc(C(F)(F)F)c2)c1 | 39.7% (inactive)
CN(C)CCCNCc1ccc(-c2ccc(F)c(Cl)c2)o1 | 77.1% (inactive)
O=C(Nc1ccc(-c2nc3ccc(NC(=O)c4ccc(Cl)cc4)cc3[nH]2)cc1)c1ccc(Cl)cc1 | 56% (inactive)
CN1CCN(Cc2ccc(NC(=O)c3[nH]ncc3Nc3cc(OC4CCCC4)ncn3)cc2)CC1 | 45.8% (inactive)
COc1ccc(/C=C2\SC(=Nc3ccccc3)NC2=O)cc1 | 21.6% (inactive)
COc1nc2c(c(=O)n1C)N=C1c3ccccc3C(=O)C1C(c1ccccc1)N2 (stereo not given) | 94.1% (inactive)
COC(=O)C1(C)COP(=O)(Nc2ccc(OC)cc2)OC1 (stereo not given) | 102% (inactive)
CC(=O)Nc1nc2c(s1)CCc1c-2cn(S(=O)(=O)c2ccccc2)c1-c1ccccc1 | 82.1% (inactive)
O=c1c(-c2nc3ccccc3[nH]2)cc2ccccc2n1Cc1cn(Cc2ccc(F)cc2)nn1 | 23.5% (inactive)
NNC(=O)CNC(=O)Nc1n[nH]c(=S)s1 | 100% (inactive)
O=C1c2ccc3c4c(ccc(c24)C(=O)N1CCCCO)C(=O)N(CCCCO)C3=O | 80.5% (inactive)
O=C(Nc1ccc(F)cc1F)c1cc(Cl)ccc1O | 5.18% (active)
COc1cc(C2C(C#N)=C(N)OC3=C2C(=O)c2ccccc2C3=O)cc(OC)c1O (stereo not given) | 32.5% (inactive)
COc1ccc(Nc2nc(N/N=C/c3ccc(O)cc3)nc(Nc3ccc([N+](=O)[O-])cc3)n2)cc1 | 103% (inactive)
CCOc1ccc(Nc2ccnc3cc(Cl)ccc23)cc1 | -3.27% (active)
Cc1nc(Nc2ccccn2)sc1C(=O)/C=C/c1ccc(Cl)cc1 | 22.7% (inactive)
CCCC(=O)CC(C)=O.CCCC(=O)CC(C)=O.[Cu] | 97.3% (inactive)
